In PubChem BioAssay (NCI):
The panel holds about 79,000 compounds, 15% with a hit somewhere; the sample as a whole holds those more often. Rule as the data show it: active = growth inhibition above about 70%; inactive = the rest.

What was measured:
[1] = NCI Yeast Anticancer Drug Screen. Data for the rad50 strain (AID 155);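 also: 0% = growth of vehicle-only cultures of the same strain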; conditions: S. cerevisiae rad50 strain growth inhibition; at 50.0 µM; active compounds read high
How it was run: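 Relative growth inhibition (compound vs vehicle) was measured in yeast with a defined repair-gene alteration.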

[2] = NCI Yeast Anticancer Drug Screen. Data for the mec2-1 strain (AID 157); conditions: S. cerevisiae mec2-1 strain, at 50.0 µM, active compounds read high
How it was run: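 Strain: mec2-1 (DNA repair/cell cycle alteration). Compound exposure, then growth measured; inhibition expressed relative to vehicle.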

[3] = NCI Yeast Anticancer Drug Screen. Data for the sgs1 mgt1 strain (AID 161);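 also: 0% = growth of cultures given vehicle only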; conditions: S. cerevisiae sgs1 mgt1 strain, at 50.0 µM, active compounds read high
How it was run: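 Genetically altered yeast, compound exposure, growth inhibition relative to vehicle.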

[4] = NCI Yeast Anticancer Drug Screen. Data for the cln2 rad14 strain (AID 165);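 also: 0% = growth equal to vehicle treated cultures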; conditions: S. cerevisiae cln2 rad14 strain, at 50.0 µM, active compounds read high
How it was run: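 Compounds are applied to the cln2 rad14 yeast strain, and growth is then compared with that of vehicle-treated cultures to give inhibition.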

[5] = NCI Yeast Anticancer Drug Screen. Data for the bub3 strain (AID 167); conditions: S. cerevisiae bub3 mutant strain, at 50.0 µM, active compounds read high
How it was run: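 Screening used yeast with an engineered genetic alteration affecting cell cycle control. Compound-exposed cultures were compared with vehicle cultures, and reduced growth was taken as inhibition.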

[6] = NCI Yeast Anticancer Drug Screen. Data for the mlh1 rad18 strain (AID 175); conditions: S. cerevisiae mlh1 rad18 strain growth inhibition; at 50.0 µM; active compounds read high
How it was run: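 Read-out is yeast growth inhibition, calculated against vehicle-only controls. The compound was applied to a strain engineered with DNA damage repair alterations.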

Measured: growth inhibition

Cc1ccc(NC(=O)Nc2ccc(Cl)c(Cl)c2)c(C)c1
inactive: [1] -6.05% | [2] 11.2% | [3] -1.75% | [4] -16.6% | [5] -4.2% | [6] -20.9%

CC(C)SCC(N)C(=O)O (stereo not given)
inactive: [1] -17.8% | [2] -10.7% | [3] -2.65% | [4] -15% | [5] -11.8% | [6] -15.8%

O=C(O)/C=C\Sc1ccccc1C(=O)O
inactive: [1] 2.05% | [2] -15.9% | [3] -6.5% | [4] -2.05% | [5] -10.2% | [6] 23.1%

Cc1ccccc1NC(=O)C(=O)C(C#N)c1ccc(Cl)cc1Cl (stereo not given)
inactive: [1] -19.3% | [2] 6% | [3] 24.8% | [4] -19.6% | [5] 7.3% | [6] 19.9%

CN(C)c1ccccc1CCO
inactive: [1] -4.2% | [2] -33.5% | [3] -6.7% | [4] -0.4% | [5] -3.65% | [6] 3.35%

C/C=C(\C)c1cc(=O)c2c(C)cc3c(c2o1)C(=O)c1c(OC)cccc1C3=O
inactive: [1] 14.2% | [2] -14.8% | [3] -1.05% | [4] -4.65% | [5] -6.95% | [6] 23.9%

CN(C)C(=O)Sc1ccc(O)cc1
inactive: [1] 5.05% | [2] -21.6% | [3] -4.65% | [4] -28.3% | [5] 12.9% | [6] -2.8%

O=C(O)c1cc([N+](=O)[O-])ccc1Oc1cccc([N+](=O)[O-])c1
inactive: [1] -30.9% | [2] -1.2% | [3] 1.2% | [4] 27% | [5] 2.95% | [6] -8.25%

CCC(CC)COC(=O)c1ccccc1C
inactive: [1] 7.45% | [2] -0.15% | [3] -0.85% | [4] -27.1% | [5] 15.4% | [6] 0.6%

CN(C)CCNC(=O)c1cccc(C(=O)Nc2ccccc2)c1[N+](=O)[O-]
inactive: [1] 13.7% | [2] -12.6% | [3] -7.7% | [4] 20.4% | [5] -9.95% | [6] -41.6%

CCOC(=O)C1(C)CCCC1=O (stereo not given)
inactive: [1] 13.8% | [2] -8.6% | [3] 3.95% | [4] 6.95% | [5] 2.6% | [6] -0.4%

CC(=O)OC1CCC2(C)C(CCC3(C)C2CC=C2C4CC(C)(C)CCC4(C)CCC23C)C1(C)C (stereo not given)
inactive: [1] 5.85% | [2] -1% | [3] -8.8% | [4] -1.6% | [5] 6.05% | [6] -5.3%

Cc1cc(S(=O)(=O)O)c(NC(=O)C(=O)C2C=CCS2(=O)=O)cc1Cl (stereo not given)
inactive: [1] -5.2% | [2] -20.8% | [3] -8.65% | [4] 1.8% | [5] -8.15% | [6] -8.85%

Cc1cc(=O)c2cc(Br)cc(Br)c2[nH]1
inactive: [1] 11.8% | [2] -13.8% | [3] 8.3% | [4] 0.05% | [5] 9.85% | [6] 12%

O=C1OC2(C(F)(F)F)Oc3ccccc3CN2C12CCCCC2 (stereo not given)
inactive: [1] 17.6% | [2] 35% | [3] 11.4% | [4] 25.1% | [5] 42.5% | [6] 13.2%

Nc1on(C(=O)c2ccccc2)c(=O)c1Cc1ccccc1
inactive: [1] -19.2% | [2] 3.6% | [3] 15.9% | [4] -36% | [5] 2.25% | [6] -2.1%

CC1=C(C(=O)N(C)c2ccc(Cl)c(C(=O)OC(C)C)c2)SCCO1
inactive: [1] -19.6% | [2] -50.8% | [3] -12.1% | [4] -6% | [5] -11.8% | [6] -28.1%

O=N[O-].O=N[O-].[Co].[NH-]CC[N-]CC[N-]CC[NH-]
inactive: [1] 10.4% | [2] 7.2% | [3] 1.9% | [4] 3.65% | [5] 19.6% | [6] 11%

O=C(c1ccc(Cl)cc1)c1cccc(Cl)c1
inactive: [1] -6.35% | [2] -16.1% | [3] -3.7% | [4] -1.5% | [5] -10% | [6] 6.3%

O=c1c2[nH]cnc2ncn1Cc1ccccc1
inactive: [1] 0.95% | [2] 1.35% | [3] 0.3% | [4] -32.5% | [5] -20.6% | [6] -6.25%
